PubChem BioAssay AID1159580 (chemical genetic matrix, 2015)
Among all 5,500 compounds or so, about 2,000 (36%) were called active. Roughly 18% stayed inconclusive and do not appear here. Cut-off read from the data, not from the text of the source: active = normalized growth mostly below about 0.91 (no sharp cut-off); inconclusive = no clear call, values can overlap the other calls; inactive = mostly above about 0.92. The list shows a part of the results.

Experiment: chemical genetic growth profiling, strain panel (AID 1159580);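 note: tested at 20 µM; growth read once vehicle control cultures reached saturation at 30 °C; 1 = growth at the plate median or of vehicle wells; lower values mean less growth of the strain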
Settings: growth OD
[1] = S. cerevisiae deletion strains, locus YDL101C, strain DUN1, hits give low values
[2] = S. cerevisiae deletion strains, locus YHR030C, strain SLT2, hits give low values

Measured: normalized growth

Cc1ccc2nc(-c3ccc([N+](=O)[O-])o3)oc(=O)c2c1
inactive: S. cerevisiae deletion strains, strain NNK1, hits give low values 0.93
active: S. cerevisiae deletion strains, locus YAR019C, strain CDC15, hits give low values 0.0888 | S. cerevisiae deletion strains, locus YBL105C, strain PKC1, hits give low values 0.0913 | S. cerevisiae deletion strains, locus YBR135W, strain CKS1, hits give low values 0.193 | S. cerevisiae deletion strains, locus YBR136W, strain MEC1, hits give low values 0.181 | S. cerevisiae deletion strains, locus YBR160W, strain CDC28, hits give low values 0.231 | S. cerevisiae deletion strains, locus YDL017W, strain CDC7, hits give low values 0.259 | S. cerevisiae deletion strains, locus YDL028C, strain MPS1, hits give low values 0.595 | [1] 0.162 | S. cerevisiae deletion strains, locus YDL214C, strain PRR2, hits give low values 0.1 | S. cerevisiae deletion strains, locus YDR226W, strain ADK1, hits give low values 0.361 | S. cerevisiae deletion strains, locus YDR477W, strain SNF1, hits give low values 0.0976 | S. cerevisiae deletion strains, locus YER123W, strain YCK3, hits give low values 0.14 | S. cerevisiae deletion strains, locus YER133W, strain GLC7, hits give low values 0.116 | S. cerevisiae deletion strains, locus YFL009W, strain cdc4, hits give low values 0.37 | S. cerevisiae deletion strains, locus YFL029C, strain CAK1, hits give low values 0.124 | S. cerevisiae deletion strains, locus YFR019W, strain FAB1, hits give low values 0.112 | S. cerevisiae deletion strains, locus YFR028C, strain CDC14, hits give low values 0.149 | S. cerevisiae deletion strains, locus YGR040W, strain KSS1, hits give low values 0.109 | S. cerevisiae deletion strains, locus YGR052W, strain FMP48, hits give low values 0.112 | S. cerevisiae deletion strains, locus YGR092W, strain DBF2, hits give low values 0.108 | [2] 0.141 | S. cerevisiae deletion strains, locus YHR079C, strain IRE1, hits give low values 0.139 | S. cerevisiae deletion strains, locus YHR082C, strain KSP1, hits give low values 0.131 | S. cerevisiae deletion strains, locus YHR205W, strain SCH9, hits give low values 0.00195 | S. cerevisiae deletion strains, locus YIL147C, strain SLN1, hits give low values 0.52 | S. cerevisiae deletion strains, locus YJL095W, strain BCK1, hits give low values 0.121 | S. cerevisiae deletion strains, locus YJL157C, strain FAR1, hits give low values 0.0957 | S. cerevisiae deletion strains, locus YJR016C, strain ILV3, hits give low values 0.376 | S. cerevisiae deletion strains, locus YJR066W, strain TOR1 (second series), hits give low values 0.103 | S. cerevisiae deletion strains, locus YJR066W, strain TOR1, hits give low values 0.121 | S. cerevisiae deletion strains, locus YKL048C, strain ELM1, hits give low values 0.119 | S. cerevisiae deletion strains, locus YKL067W, strain YNK1, hits give low values 0.138 | S. cerevisiae deletion strains, locus YKL101W, strain HSL1, hits give low values 0.107 | S. cerevisiae deletion strains, locus YKL193C, strain SDS22, hits give low values 0.142 | S. cerevisiae deletion strains, locus YKL203C, strain TOR2, hits give low values 0.101 | S. cerevisiae deletion strains, locus YLR113W, strain HOG1, hits give low values 0.157 | S. cerevisiae deletion strains, locus YLR133W, strain CKI1, hits give low values 0.0945 | S. cerevisiae deletion strains, locus YLR403W, strain SFP1, hits give low values 0.000914 | S. cerevisiae deletion strains, locus YML070W, strain DAK1, hits give low values 0.12 | S. cerevisiae deletion strains, locus YMR001C, strain CDC5, hits give low values 0.127 | S. cerevisiae deletion strains, locus YMR205C, strain PFK2 (second series), hits give low values 0.11 | S. cerevisiae deletion strains, locus YMR277W, strain FCP1, hits give low values 0.124 | S. cerevisiae deletion strains, locus YNL006W, strain LST8, hits give low values 0.0975 | S. cerevisiae deletion strains, locus YNL020C, strain ARK1, hits give low values 0.105 | S. cerevisiae deletion strains, locus YNL161W, strain CBK1, hits give low values 0.142 | S. cerevisiae deletion strains, locus YNL183C, strain NPR1, hits give low values 0.118 | S. cerevisiae deletion strains, locus YNL207W, strain RIO2, hits give low values 0.12 | S. cerevisiae deletion strains, locus YNL222W, strain SSU72, hits give low values 0.101 | S. cerevisiae deletion strains, locus YNL307C, strain MCK1 (second series), hits give low values 0.1 | S. cerevisiae deletion strains, locus YOL078W, strain AVO1, hits give low values 0.164 | S. cerevisiae deletion strains, locus YOL136C, strain PFK27, hits give low values 0.19 | S. cerevisiae deletion strains, locus YOR061W, strain CKA2, hits give low values 0.0958 | S. cerevisiae deletion strains, locus YOR119C, strain RIO1, hits give low values 0.123 | S. cerevisiae deletion strains, locus YOR231W, strain MKK1, hits give low values 0.127 | S. cerevisiae deletion strains, locus YOR329C, strain SCD5, hits give low values 0.0982 | S. cerevisiae deletion strains, locus YPL031C, strain PHO85, hits give low values 0.102 | S. cerevisiae deletion strains, locus YPL153C, strain RAD53, hits give low values 0.136 | S. cerevisiae deletion strains, locus YPL204W, strain HRR25, hits give low values 0.116 | S. cerevisiae deletion strains, locus YPL209C, strain IPL1, hits give low values 0.179 | S. cerevisiae deletion strains, locus YPL256C, strain CLN2, hits give low values 0.174 | S. cerevisiae deletion strains, locus YPR025C, strain CCL1, hits give low values 0.119 | S. cerevisiae deletion strains, locus YPR111W, strain DBF20, hits give low values 0.32 | S. cerevisiae deletion strains, strain TSCII, hits give low values 0.106

COc1cc2nc(-c3cccs3)oc(=O)c2cc1OC
inactive: S. cerevisiae deletion strains, locus YAL013W, strain DEP1, hits give low values 0.984 | S. cerevisiae deletion strains, locus YBR229C, strain ROT2, hits give low values 0.984 | [1] 0.987 | S. cerevisiae deletion strains, locus YDR150W, strain NUM1, hits give low values 0.908 | S. cerevisiae deletion strains, locus YEL061C, strain CIN8, hits give low values 0.981 | S. cerevisiae deletion strains, locus YGR078C, strain PAC10, hits give low values 0.987 | S. cerevisiae deletion strains, locus YGR229C, strain SMI1, hits give low values 1 | [2] 0.864 | S. cerevisiae deletion strains, locus YHR087W, strain rtc3, hits give low values 0.985 | S. cerevisiae deletion strains, locus YJL187C, strain SWE1, hits give low values 0.999 | S. cerevisiae deletion strains, locus YJR043C, strain POL32, hits give low values 0.978 | S. cerevisiae deletion strains, locus YJR075W, strain HOC1, hits give low values 0.971 | S. cerevisiae deletion strains, locus YLR039C, strain RIC1, hits give low values 0.999 | S. cerevisiae deletion strains, locus YLR058C, strain SHM2 (second series), hits give low values 0.994 | S. cerevisiae deletion strains, locus YLR085C, strain ARP6, hits give low values 0.936 | S. cerevisiae deletion strains, locus YLR262C, strain YPT6, hits give low values 1.01 | S. cerevisiae deletion strains, locus YML094W, strain GIM5, hits give low values 0.978 | S. cerevisiae deletion strains, locus YMR219W, strain ESC1, hits give low values 0.994 | S. cerevisiae deletion strains, locus YMR263W, strain SAP30, hits give low values 0.9 | S. cerevisiae deletion strains, locus YMR307W, strain GAS1, hits give low values 0.945 | S. cerevisiae deletion strains, locus YNL153C, strain GIM3, hits give low values 0.971 | S. cerevisiae deletion strains, locus YNL298W, strain CLA4 (second series), hits give low values 0.993 | S. cerevisiae deletion strains, locus YNL322C, strain KRE1, hits give low values 0.984 | S. cerevisiae deletion strains, locus YNR030W, strain Alg12, hits give low values 0.983 | S. cerevisiae deletion strains, locus YPL055C, strain LGE1, hits give low values 1.11 | S. cerevisiae deletion strains, locus YPL241C, strain CIN2, hits give low values 0.976 | S. cerevisiae deletion strains, locus YPR135W, strain CTF4, hits give low values 0.879 | S. cerevisiae strains, strain wild type, hits give low values 1
